{"source": "PubChem BioAssay AID504652", "about": "(National Center for Advancing Translational Sciences (NCATS), 2011)", "note": "The whole screen tested about 360,000 compounds, of which about 11,000 (3.1%) were called active. The list comes from a sample in which actives are over-represented; it also holds similar structures and randomly drawn compounds. Values without a mark were called inactive. No stated cut-off is given here; in the data, active means activity change below about -30%; inactive means the rest. On the % scale 0 is the no-effect control and ±100 the full control effect."}
{"molecular_target": "D(1A) dopamine receptor (Homo sapiens) (UniProt P21728)", "sequence (P21728 whole entry, looked up)": "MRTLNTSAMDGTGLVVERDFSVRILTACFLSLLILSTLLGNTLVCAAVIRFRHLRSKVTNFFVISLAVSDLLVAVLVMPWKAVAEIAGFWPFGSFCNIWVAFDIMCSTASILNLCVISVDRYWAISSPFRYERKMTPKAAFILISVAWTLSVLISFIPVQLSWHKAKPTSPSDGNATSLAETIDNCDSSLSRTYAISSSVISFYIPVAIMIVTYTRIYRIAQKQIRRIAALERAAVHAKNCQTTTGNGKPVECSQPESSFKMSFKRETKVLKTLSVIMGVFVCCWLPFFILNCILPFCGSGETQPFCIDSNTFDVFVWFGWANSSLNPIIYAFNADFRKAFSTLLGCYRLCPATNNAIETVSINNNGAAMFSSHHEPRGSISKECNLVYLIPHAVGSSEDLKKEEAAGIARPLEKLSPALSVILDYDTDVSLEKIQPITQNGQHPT", "test": "Antagonist of Human D 1 Dopamine Receptor: qHTS", "conditions": "HEK293 TREx D1 cells, calcium flux, dopamine EC80; at 10 µM; stronger effect = lower value", "summary_of_the_method": "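Allosteric or orthosteric antagonism assessed as attenuation of the calcium response to EC80 dopamine, added 180 s after compound, in induced HEK293 Trex D1 cells loaded with no-wash calcium dye.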"}
{"smiles": "COc1cccc(CNC(=O)C(=O)NCC(c2cccs2)S(=O)(=O)c2ccccc2)c1", "note": "(stereo not drawn)", "activity change, negative = inhibition": "10.2%"}
{"smiles": "COc1cc(OC)c(NC(=O)c2c3c(nn2C)-c2ccccc2SC3)cc1Cl", "activity change, negative = inhibition": "2.27%"}
{"smiles": "O=S(=O)(c1ccc(SCc2ccc(Br)cc2)nc1)N1CCOCC1", "activity change, negative = inhibition": "-43.1% (active)"}
{"smiles": "CCCC(=O)Nc1cc(C(=O)NCc2ccc(OC)cc2)ccc1S(=O)(=O)c1ccc(Cl)cc1", "activity change, negative = inhibition": "3.26%"}
{"smiles": "CCn1c(SCc2cc(=O)n3ccsc3n2)nc2ccccc21", "activity change, negative = inhibition": "-2.02%"}
{"smiles": "O=c1cc(CCl)nc2scc(-c3ccccc3)n12", "activity change, negative = inhibition": "-12.4%"}
{"smiles": "Cc1ccc2nc(COc3ccc(N(C)S(=O)(=O)c4ccccc4)cc3)cc(=O)n2c1", "activity change, negative = inhibition": "-32.1% (active)"}
{"smiles": "O=C(Nc1ccc(N2CCN(C(=O)c3cccs3)CC2)cc1)c1cccnc1Cl", "activity change, negative = inhibition": "2.63%"}
{"smiles": "Cc1cc(C(=O)COC(=O)C2CC2)c(C)n1-c1ccc(F)cc1", "activity change, negative = inhibition": "-6.5%"}
{"smiles": "CC1Cc2ccccc2N1C(=O)CSc1nnc(C2CC2)n1C", "note": "(stereo not drawn)", "activity change, negative = inhibition": "-45.3% (active)"}
{"smiles": "CC(=O)Nc1cccc(NC(=O)CSc2nccn2Cc2ccc3c(c2)OCO3)c1", "activity change, negative = inhibition": "1.91%"}
{"smiles": "CC1=Nc2cc(C(=O)NCc3ccc(C)cc3)ccc2Sc2ccc(Cl)cc21", "activity change, negative = inhibition": "4.46%"}
{"smiles": "CCOC(=O)CSc1nnc(NC(=O)c2cccc(S(=O)(=O)N3CCCC3)c2)s1", "activity change, negative = inhibition": "-6.95%"}
{"smiles": "O=C(COc1ccccc1)N1CCN=C1SCc1cccc(F)c1", "activity change, negative = inhibition": "-31.4% (active)"}
{"smiles": "O=C(NCCN1CCN(Cc2ccccc2)CC1)c1cc2c(=O)[nH]c3ccccc3c2s1", "activity change, negative = inhibition": "-7.42%"}
{"smiles": "COc1cccc(CN2CCc3nc(SCC(=O)Nc4ccccc4)[nH]c(=O)c3C2)c1", "activity change, negative = inhibition": "3.64%"}
{"smiles": "CC(=O)N1c2ccccc2CC1C(=O)N1CCN(c2ccc(F)cc2)CC1", "note": "(stereo not drawn)", "activity change, negative = inhibition": "9.38%"}
{"smiles": "COC(=O)c1cc(C(=O)NC(C)C2CC3CCC2C3)cc([N+](=O)[O-])c1", "note": "(stereo not drawn)", "activity change, negative = inhibition": "-60.3% (active)"}
{"smiles": "NS(=O)(=O)c1ccc(NS(=O)(=O)/C=C/c2ccccc2)cc1", "activity change, negative = inhibition": "4.29%"}
{"smiles": "CCC1CCCCN1C(=O)Cn1c(=O)n(CCCCCC(=O)NCc2ccccc2)c(=O)c2sccc21", "note": "(stereo not drawn)", "activity change, negative = inhibition": "-26.9%"}
{"smiles": "COc1ccc(CCn2cc3c(c2-c2ccc(Br)cc2)c(=O)n(C)c(=O)n3C)cc1OC", "activity change, negative = inhibition": "2.27%"}
{"smiles": "COC(=O)c1ccccc1NC(=O)Cn1c(=O)cc(C)c2c(C)nn(-c3cccc(Cl)c3C)c21", "activity change, negative = inhibition": "11.3%"}
{"smiles": "CN(c1ccc(O)cc1)c1nc(-c2cccnc2)cs1", "activity change, negative = inhibition": "1.14%"}
{"smiles": "CCOC(=O)C1CCCN(C(=O)c2ccc(-n3ccc4ccccc43)s2)C1", "note": "(stereo not drawn)", "activity change, negative = inhibition": "-9.46%"}
{"smiles": "Cc1ccc(CN2CCC(CNC(=O)c3cnn(-c4ccc(C)cc4)c3C3CCN(C(=O)OC(C)(C)C)CC3)CC2)cc1", "activity change, negative = inhibition": "1.49%"}
{"smiles": "CCn1cc(C(=O)NCCc2ccccc2)c(=O)c2cc(S(=O)(=O)N3CCCCCC3)ccc21", "activity change, negative = inhibition": "-7.94%"}
{"smiles": "O=C(NCc1ccncc1)c1cccc(NS(=O)(=O)c2ccc(F)c(F)c2)c1", "activity change, negative = inhibition": "-6.23%"}
{"smiles": "CCC(=O)N1CCc2cc(S(=O)(=O)NCCC(=O)Nc3cccc(C)c3C)ccc21", "activity change, negative = inhibition": "-2.16%"}
{"smiles": "CCCCCn1c(CCNC(=O)c2ccc(F)cc2)nc2ccccc21", "activity change, negative = inhibition": "-29.3%"}
{"smiles": "O=C(NCCCN1CCN(c2ccc(F)cc2)CC1)Nc1ccc([N+](=O)[O-])cc1", "activity change, negative = inhibition": "-54.6% (active)"}
{"smiles": "Cc1cccc(NC(=O)Cn2c(=O)n(CCC(C)C)c(=O)c3cccnc32)c1", "activity change, negative = inhibition": "38.2%"}
{"smiles": "CC(=O)Nc1ccc(NS(=O)(=O)c2ccc3c(c2)NC(=O)CC(=O)N3)cc1", "activity change, negative = inhibition": "19.3%"}
{"smiles": "COC(=O)c1ccccc1NC(=O)Cn1c(=O)n(-c2cccc(C(F)(F)F)c2)c(=O)c2c(C)c(C)sc21", "activity change, negative = inhibition": "0.199%"}
{"smiles": "O=C(CSc1nccn1-c1ccc(F)cc1)Nc1cccc2ccccc12", "activity change, negative = inhibition": "43.1%"}
{"smiles": "COc1ccc(C(=O)Nc2ccnn2C2CCN(Cc3ccncc3)CC2)cc1", "activity change, negative = inhibition": "-37.3% (active)"}
{"smiles": "O=S(=O)(NCCOc1cccc2cccnc12)c1ccc(F)cc1", "activity change, negative = inhibition": "6.87%"}
{"smiles": "CC(=O)Oc1cccc(N2C(=O)CC(Nc3ccc(N4CCOCC4)cc3)C2=O)c1", "note": "(stereo not drawn)", "activity change, negative = inhibition": "9.21%"}
{"smiles": "Cc1ccc(NC(=O)CCCn2c(=O)c3cccn3c3ccccc32)cc1Cl", "activity change, negative = inhibition": "-14.3%"}
{"smiles": "Cc1ccc(Cl)cc1NC(=O)Cc1ccc(-n2c(C)nc3cccnc32)cc1", "activity change, negative = inhibition": "13%"}
{"smiles": "S=C(NCCc1ccccc1)NCc1ccccc1Cl", "activity change, negative = inhibition": "-29.8%"}
{"smiles": "C=CCSc1nsc(NC(=O)Nc2cccc(C(C)=O)c2)n1", "activity change, negative = inhibition": "-31.6% (active)"}
{"smiles": "O=C(Nc1ccc2c(c1)OCCO2)c1ccoc1", "activity change, negative = inhibition": "15.7%"}
{"smiles": "O=C(CSc1nc2ccccc2c(=O)n1CCCO)NC1CC1", "activity change, negative = inhibition": "8.77%"}
{"smiles": "O=C(NCCCNc1ccc([N+](=O)[O-])cc1Cl)c1ccccc1F", "activity change, negative = inhibition": "-30.1% (active)"}
{"smiles": "CCOCCCNC(=O)c1c(NC(=O)c2nc(SC)ncc2Cl)sc2c1CCCC2", "activity change, negative = inhibition": "-26.2%"}
{"smiles": "Cn1nc(C(F)(F)F)c(-c2ccc(F)cc2)c1NC(=O)CSCC(=O)O", "activity change, negative = inhibition": "8.45%"}
{"smiles": "NS(=O)(=O)c1ccc(CNC(=O)c2cccc(Oc3ccccc3)c2)cc1", "activity change, negative = inhibition": "-38.4% (active)"}
{"smiles": "O=C(CSc1nc2nccnc2c(=O)n1CCc1c[nH]c2ccccc12)Nc1ccccc1F", "activity change, negative = inhibition": "-39.8% (active)"}
{"smiles": "O=C(Cc1ccc(S(=O)(=O)N2CCOCC2)s1)NCCC(c1ccccc1)c1ccccc1", "activity change, negative = inhibition": "2.72%"}
{"smiles": "COc1ccc(N2CCN(S(=O)(=O)c3ccc(-c4coc(C)n4)cc3)CC2)cc1", "activity change, negative = inhibition": "3.09%"}
{"smiles": "Cc1c(NC(=O)CCCOc2ccccc2)cccc1[N+](=O)[O-]", "activity change, negative = inhibition": "0.202%"}
{"smiles": "COc1cc(NC(=O)CCn2nc(C)cc2C)cc(OC)c1OC", "activity change, negative = inhibition": "34.5%"}
{"smiles": "CCCN(CCC)S(=O)(=O)c1ccc(C(=O)Nc2sc3c(c2C(=O)OC)CCN(CC)C3)cc1", "activity change, negative = inhibition": "27%"}
{"smiles": "COc1ccccc1C(C)NC(=O)Cc1ccsc1", "note": "(stereo not drawn)", "activity change, negative = inhibition": "-36.8% (active)"}
{"smiles": "COc1ccc(S(=O)(=O)N2CCCC2)c(C)c1C", "activity change, negative = inhibition": "-24.6%"}
{"smiles": "COc1ccc(C)cc1S(=O)(=O)Nc1cc2c3c(c1)CCC(=O)N3CCC2", "activity change, negative = inhibition": "-35% (active)"}
{"smiles": "CCC1CCCCN1S(=O)(=O)c1ccc(NC(=O)c2cc(=O)c3ccccc3o2)cc1", "note": "(stereo not drawn)", "activity change, negative = inhibition": "-15.6%"}
{"smiles": "COc1ccc(OCC(O)CN(C)C(=O)C(C)Oc2ccccc2)cc1", "note": "(stereo not drawn)", "activity change, negative = inhibition": "-13.9%"}
{"smiles": "CCc1ccccc1NC(=O)c1ccc2nc(CCc3ccccc3)oc2c1", "activity change, negative = inhibition": "-9.13%"}
{"smiles": "CCOC(=O)c1c(C)[nH]c(C)c1S(=O)(=O)NCC(=O)NCc1cccc(C)c1", "activity change, negative = inhibition": "13.9%"}
{"smiles": "Cc1cccc(C(=O)Nc2ccc(-c3nc4ccccc4s3)c(C)c2)c1", "activity change, negative = inhibition": "-25.8%"}
{"smiles": "CSc1ccccc1NC(=O)CCS(=O)(=O)c1nc(-c2cccs2)cc(C(F)(F)F)n1", "activity change, negative = inhibition": "2.34%"}
{"smiles": "Cc1nn(Cc2ccc(C(=O)N3N=C(C(F)F)CC3(O)C(F)F)cc2)c(C)c1[N+](=O)[O-]", "note": "(stereo not drawn)", "activity change, negative = inhibition": "-31.2% (active)"}
{"smiles": "CCCCCOC(=O)NCCOC(=O)Nc1ccc(C(=O)OCC)cc1", "activity change, negative = inhibition": "-34.7% (active)"}
{"smiles": "Cc1cc(C)cc(-n2c(SCC(=O)NCC3CCCO3)nc3c([nH]c4ccccc43)c2=O)c1", "note": "(stereo not drawn)", "activity change, negative = inhibition": "-4.35%"}
{"smiles": "O=C(NCCc1ccccc1)c1ccc2c(c1)N(Cc1ccc(F)cc1)C(=O)c1ccccc1S2(=O)=O", "activity change, negative = inhibition": "6.04%"}
{"smiles": "COc1ccc(CNC(=O)Cc2coc3ccc(C(C)C)cc23)cc1", "activity change, negative = inhibition": "-5.84%"}
{"smiles": "CC(=O)c1sc(N/N=C\\c2ccc(C)cc2)nc1C", "activity change, negative = inhibition": "-54.7% (active)"}
{"smiles": "Cc1ccc(NC(=O)CN2C(=O)C(c3ccc(F)cc3)=NC23CCCCCC3)c(C)c1", "activity change, negative = inhibition": "2.24%"}
{"smiles": "COc1ccc(Nc2cc(C(=O)NCCCN(C)c3ccccc3)c3ccccc3n2)c(OC)c1", "activity change, negative = inhibition": "-3.52%"}
{"smiles": "CCN(CC)CCN(C(=O)c1cc(Cl)sc1Cl)c1nc2cc3c(cc2s1)OCO3", "activity change, negative = inhibition": "-2.46%"}
{"smiles": "COc1ccc(C(=O)COC(=O)c2ccc3ccccc3n2)cc1", "activity change, negative = inhibition": "-5.41%"}
{"smiles": "Cc1ccc2cccc(NC(=O)C(C)Oc3ccc(C)c(C)c3)c2n1", "note": "(stereo not drawn)", "activity change, negative = inhibition": "-2.12%"}
{"smiles": "CCOC(=O)N1CCc2c(sc3c2c(=O)n(-c2ccc(CC)cc2)c(=O)n3C)C1", "activity change, negative = inhibition": "5.44%"}
{"smiles": "CCOC(=O)c1ccc(N2C(=O)c3n[nH]c(-c4ccco4)c3C2c2ccc(O)cc2)cc1", "note": "(stereo not drawn)", "activity change, negative = inhibition": "13%"}
{"smiles": "Nc1cc(N)nc(SCC(=O)Nc2cccc(S(=O)(=O)N3CCCCC3)c2)n1", "activity change, negative = inhibition": "-7.32%"}
{"smiles": "Cc1ccc(CCNC(=O)c2ccc3c(c2)nc2n3CCC(C)C2)cc1", "note": "(stereo not drawn)", "activity change, negative = inhibition": "-13.4%"}
{"smiles": "[O-][n+]1onc2c1CCc1[nH]c(-c3ccccc3)nc1-2", "activity change, negative = inhibition": "-44.1% (active)"}
{"smiles": "COc1ccc(NC(=O)Nc2cccc(-c3noc(C)n3)c2)cc1", "activity change, negative = inhibition": "8.89%"}
{"smiles": "CC(=O)N1CCN(CC(=O)Nc2ccc(C)c(F)c2)CC1", "activity change, negative = inhibition": "1.94%"}
{"smiles": "CCNS(=O)(=O)c1cc(-c2nnc(Nc3cccc(C(F)(F)F)c3)c3ccccc23)ccc1C", "activity change, negative = inhibition": "-6.09%"}
{"smiles": "Cc1oc2c(c1C(=O)Nc1ccc(F)c(F)c1)C1=NCCN1C=N2", "activity change, negative = inhibition": "-2.12%"}
{"smiles": "CCOC(=O)c1ccc(NC(=O)CSc2nc3c([nH]c4ccccc43)c(=O)n2C)cc1", "activity change, negative = inhibition": "-5.11%"}
{"smiles": "CC(C)c1ccc(NC(=O)Cn2c3ncccc3c(=O)n2-c2ccccc2)cc1", "activity change, negative = inhibition": "-16.2%"}
{"smiles": "COc1ccccc1CNS(=O)(=O)c1ccc2c(c1)NC(=O)CS2", "activity change, negative = inhibition": "7.86%"}
{"smiles": "CN1CC(c2ccccc2)C2(COc3ccccc3C2=O)C12C(=O)Nc1ccccc12", "note": "(stereo not drawn)", "activity change, negative = inhibition": "-39.3% (active)"}
{"smiles": "COc1ccc(/C(O)=C2/C(=O)C(=O)N(CC3CCCO3)C2c2ccc(OC)c(OC)c2)cc1", "note": "(stereo not drawn)", "activity change, negative = inhibition": "-3.45%"}
{"smiles": "O=C(NCCC1=CCCCC1)c1ccc2c(c1)N(Cc1ccccc1F)C(=O)c1ccccc1S2(=O)=O", "activity change, negative = inhibition": "-12.5%"}
